Our source for the binding signal values is publication PMC7862700, “An all-to-all approach to the identification of sequence-specific readers for epigenetic DNA modifications on cytosine”.

Common to all, as to experiment: DAPPL (digital affinity profiling via proximity ligation, sequencing); 10 mM Tris-HCl pH 7.5, 50 mM NaCl, 1 mM DTT, 4% glycerol, room temperature, 30 min; GST-TFs on glutathione beads, 16-mer random dsDNA library, 0.1% formaldehyde crosslink after washing; high values mean tight binding
Holding throughout (conditions): protein: recombinant; tags: N-terminal GST; dsDNA, one strand shown

One assay addresses T1, FLI1 (Homo sapiens, UniProt Q01543 1-452).
T1 sequence: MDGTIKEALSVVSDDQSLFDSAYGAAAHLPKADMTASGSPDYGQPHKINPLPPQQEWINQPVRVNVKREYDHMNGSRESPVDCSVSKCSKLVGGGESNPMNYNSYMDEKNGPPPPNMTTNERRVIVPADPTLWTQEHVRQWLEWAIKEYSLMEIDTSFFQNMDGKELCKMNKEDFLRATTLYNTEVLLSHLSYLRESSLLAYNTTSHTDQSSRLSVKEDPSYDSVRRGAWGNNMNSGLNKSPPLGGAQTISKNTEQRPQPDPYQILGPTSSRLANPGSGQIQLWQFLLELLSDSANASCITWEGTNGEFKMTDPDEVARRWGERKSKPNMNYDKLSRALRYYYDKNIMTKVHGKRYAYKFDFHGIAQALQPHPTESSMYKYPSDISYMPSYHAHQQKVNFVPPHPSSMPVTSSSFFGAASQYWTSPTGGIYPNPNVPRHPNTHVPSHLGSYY
The method in brief: (§1)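 GST fusions of human transcription factors were expressed in yeast and captured with glutathione beads. Once given DNA barcodes and pooled alongside a tag-only sample, they were incubated for 30 min at room temperature with 200 nmole of a random double-stranded 16-mer DNA library in Tris/NaCl/DTT/glycerol buffer, then washed, crosslinked (0.1% formaldehyde), proximity-ligated, PCR-amplified and sequenced on an Illumina NextSeq500. The binding signal of each hexamer is its read frequency for a factor divided by its frequency for the tag-only sample.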

Another assay addresses T2, ELK1 (Homo sapiens, UniProt P19419 1-428).
T2 sequence: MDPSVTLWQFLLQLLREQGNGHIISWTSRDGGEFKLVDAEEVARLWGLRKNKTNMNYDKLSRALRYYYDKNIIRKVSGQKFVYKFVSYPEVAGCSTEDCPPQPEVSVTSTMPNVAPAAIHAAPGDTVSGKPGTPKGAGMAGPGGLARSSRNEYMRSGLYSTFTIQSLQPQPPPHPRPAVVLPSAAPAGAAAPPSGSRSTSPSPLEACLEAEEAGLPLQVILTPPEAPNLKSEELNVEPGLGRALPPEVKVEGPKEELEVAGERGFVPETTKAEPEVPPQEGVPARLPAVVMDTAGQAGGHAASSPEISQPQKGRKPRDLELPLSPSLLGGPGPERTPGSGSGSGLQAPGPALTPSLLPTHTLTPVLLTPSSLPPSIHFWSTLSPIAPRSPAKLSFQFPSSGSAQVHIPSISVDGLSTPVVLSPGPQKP
An outline of the steps: as §1

The next assay has as its target T3, GABPA (Homo sapiens, UniProt Q06546 1-454).
T3 sequence: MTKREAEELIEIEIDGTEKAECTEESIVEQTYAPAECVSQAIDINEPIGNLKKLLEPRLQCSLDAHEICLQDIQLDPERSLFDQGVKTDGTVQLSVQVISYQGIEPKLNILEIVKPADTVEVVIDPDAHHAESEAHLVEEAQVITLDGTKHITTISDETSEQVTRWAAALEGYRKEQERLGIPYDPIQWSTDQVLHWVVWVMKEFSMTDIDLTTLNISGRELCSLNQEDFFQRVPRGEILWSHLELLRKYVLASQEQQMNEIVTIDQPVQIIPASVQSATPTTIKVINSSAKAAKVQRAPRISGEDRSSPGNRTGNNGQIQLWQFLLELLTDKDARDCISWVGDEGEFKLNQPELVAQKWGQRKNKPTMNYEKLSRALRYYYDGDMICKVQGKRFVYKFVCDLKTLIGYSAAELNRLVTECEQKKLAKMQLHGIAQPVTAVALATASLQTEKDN
An outline of the steps: as §1

The target of the next assay is T4, ERG (Homo sapiens, UniProt P11308 1-479).
T4 sequence: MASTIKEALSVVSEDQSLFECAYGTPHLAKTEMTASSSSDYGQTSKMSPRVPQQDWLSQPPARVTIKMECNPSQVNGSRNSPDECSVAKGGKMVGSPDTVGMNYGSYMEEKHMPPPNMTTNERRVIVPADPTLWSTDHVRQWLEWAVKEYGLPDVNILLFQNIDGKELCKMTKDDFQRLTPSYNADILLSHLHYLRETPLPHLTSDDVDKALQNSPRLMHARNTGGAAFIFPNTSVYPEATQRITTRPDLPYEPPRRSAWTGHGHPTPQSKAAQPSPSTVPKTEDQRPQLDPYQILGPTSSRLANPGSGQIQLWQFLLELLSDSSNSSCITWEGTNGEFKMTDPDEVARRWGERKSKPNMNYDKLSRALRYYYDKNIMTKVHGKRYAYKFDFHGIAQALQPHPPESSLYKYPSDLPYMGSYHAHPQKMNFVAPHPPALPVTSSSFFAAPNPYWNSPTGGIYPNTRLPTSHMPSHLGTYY
An outline of the steps: as §1

A further assay has as its target ELF1 (Homo sapiens, UniProt P32519 1-619). An outline of the steps: as §1
Another assay concerns the target T5, EHF (Homo sapiens, UniProt Q9NZC4 1-300).
T5 sequence: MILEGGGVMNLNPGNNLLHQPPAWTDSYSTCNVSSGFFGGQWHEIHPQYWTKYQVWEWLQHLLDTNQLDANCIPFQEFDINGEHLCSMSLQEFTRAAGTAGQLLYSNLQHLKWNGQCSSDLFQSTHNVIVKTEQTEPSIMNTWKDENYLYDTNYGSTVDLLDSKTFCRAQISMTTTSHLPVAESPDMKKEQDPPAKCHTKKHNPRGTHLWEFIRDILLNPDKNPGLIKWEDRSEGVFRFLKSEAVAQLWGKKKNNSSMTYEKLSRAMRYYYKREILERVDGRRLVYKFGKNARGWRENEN
An outline of the steps: as §1

The target in a further assay is SPI1 (Homo sapiens, UniProt P17947 1-270). The method in brief:
as §1

The target in a further assay is SPIB (Homo sapiens, UniProt Q01892 1-262). An outline of the steps: as §1
Chain of SPIB (Q01892 whole entry): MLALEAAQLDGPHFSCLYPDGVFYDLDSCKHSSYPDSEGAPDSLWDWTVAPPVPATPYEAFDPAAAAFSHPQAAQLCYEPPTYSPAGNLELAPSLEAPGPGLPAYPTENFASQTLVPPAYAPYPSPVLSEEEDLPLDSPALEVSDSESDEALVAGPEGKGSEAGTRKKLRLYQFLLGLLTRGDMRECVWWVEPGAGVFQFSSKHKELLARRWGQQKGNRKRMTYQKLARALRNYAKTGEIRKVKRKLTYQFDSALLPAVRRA
The next assay concerns the target T6, ELK3 (Homo sapiens, UniProt P41970 1-407).
T6 sequence: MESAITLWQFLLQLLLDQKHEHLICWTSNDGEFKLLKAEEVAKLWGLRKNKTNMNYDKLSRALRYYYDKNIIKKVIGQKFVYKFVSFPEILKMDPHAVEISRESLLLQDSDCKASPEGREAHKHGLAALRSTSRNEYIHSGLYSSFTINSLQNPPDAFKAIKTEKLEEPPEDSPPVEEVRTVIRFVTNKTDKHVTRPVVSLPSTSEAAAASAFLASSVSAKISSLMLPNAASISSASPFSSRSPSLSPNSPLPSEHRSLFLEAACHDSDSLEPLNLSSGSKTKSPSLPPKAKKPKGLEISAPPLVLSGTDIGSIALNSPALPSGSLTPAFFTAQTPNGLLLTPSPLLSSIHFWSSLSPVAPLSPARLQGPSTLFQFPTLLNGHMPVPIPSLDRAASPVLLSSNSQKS
The method in brief:
as §1

Another assay has as its target T7, FEV (Homo sapiens, UniProt Q99581 1-238).
T7 sequence: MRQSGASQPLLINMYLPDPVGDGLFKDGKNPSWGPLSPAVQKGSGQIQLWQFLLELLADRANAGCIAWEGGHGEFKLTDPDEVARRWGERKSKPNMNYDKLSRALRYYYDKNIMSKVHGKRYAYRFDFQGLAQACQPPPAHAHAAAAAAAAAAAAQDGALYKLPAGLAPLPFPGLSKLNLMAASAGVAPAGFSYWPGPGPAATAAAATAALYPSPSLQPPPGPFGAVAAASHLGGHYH
An outline of the steps: as §1

A further assay addresses ETV5 (Homo sapiens, UniProt P41161 1-510). An outline of the steps: as §1
A further assay deals with T8, SPIC (Homo sapiens, UniProt Q8N5J4 1-248).
T8 sequence: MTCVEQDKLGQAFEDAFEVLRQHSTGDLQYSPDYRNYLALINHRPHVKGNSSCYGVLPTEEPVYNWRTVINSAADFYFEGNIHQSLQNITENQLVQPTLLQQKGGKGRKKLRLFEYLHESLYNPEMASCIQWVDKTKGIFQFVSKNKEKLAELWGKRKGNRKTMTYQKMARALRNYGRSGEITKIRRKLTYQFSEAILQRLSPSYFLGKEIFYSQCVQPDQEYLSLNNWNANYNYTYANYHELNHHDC
The method in brief: as §1

Another assay has as its target ELF4 (Homo sapiens, UniProt Q99607 1-663). An outline of the steps: as §1
A further assay concerns the target T9, ELK4 (Homo sapiens, UniProt P28324-2 1-405).
T9 sequence: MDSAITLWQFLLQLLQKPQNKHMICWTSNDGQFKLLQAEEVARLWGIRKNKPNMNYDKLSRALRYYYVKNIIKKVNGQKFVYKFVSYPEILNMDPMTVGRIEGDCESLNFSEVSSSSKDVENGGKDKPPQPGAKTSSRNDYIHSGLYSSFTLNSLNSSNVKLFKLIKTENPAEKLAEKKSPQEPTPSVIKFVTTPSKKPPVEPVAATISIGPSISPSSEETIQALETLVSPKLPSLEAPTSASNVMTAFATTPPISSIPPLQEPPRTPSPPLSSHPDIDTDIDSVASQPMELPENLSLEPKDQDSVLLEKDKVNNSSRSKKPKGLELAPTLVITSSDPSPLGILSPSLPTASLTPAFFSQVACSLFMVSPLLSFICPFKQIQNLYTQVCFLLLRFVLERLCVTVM
The method in brief: as §1

The target of a further assay is T10, ETV2 (Homo sapiens, UniProt O00321 1-342).
T10 sequence: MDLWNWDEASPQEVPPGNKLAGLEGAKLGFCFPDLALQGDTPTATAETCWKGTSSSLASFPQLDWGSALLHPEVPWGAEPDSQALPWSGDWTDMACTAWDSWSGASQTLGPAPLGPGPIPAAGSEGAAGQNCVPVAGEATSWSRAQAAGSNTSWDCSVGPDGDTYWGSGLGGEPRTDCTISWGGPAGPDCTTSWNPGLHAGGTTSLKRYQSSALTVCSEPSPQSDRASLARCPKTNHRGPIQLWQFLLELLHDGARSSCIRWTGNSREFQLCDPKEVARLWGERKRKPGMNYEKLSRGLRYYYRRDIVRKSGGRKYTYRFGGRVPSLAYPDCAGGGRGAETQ
The method in brief:
as §1

The next assay has as its target T11, ELF3 (Homo sapiens, UniProt P78545 1-371).
T11 sequence: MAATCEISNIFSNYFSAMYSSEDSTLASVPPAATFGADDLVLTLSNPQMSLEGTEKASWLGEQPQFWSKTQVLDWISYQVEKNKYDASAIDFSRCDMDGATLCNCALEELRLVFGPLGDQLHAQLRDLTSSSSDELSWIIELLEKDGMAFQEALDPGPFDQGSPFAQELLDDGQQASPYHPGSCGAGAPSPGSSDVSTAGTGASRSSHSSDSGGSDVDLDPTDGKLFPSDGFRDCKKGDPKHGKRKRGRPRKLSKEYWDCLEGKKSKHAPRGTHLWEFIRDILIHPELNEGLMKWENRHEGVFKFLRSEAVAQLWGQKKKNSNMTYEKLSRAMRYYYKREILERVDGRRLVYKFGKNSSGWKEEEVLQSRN
The method in brief:
as §1

For a further assay, the target named is ETV1 (Homo sapiens, UniProt P50549 1-477). An outline of the steps:
as §1

Chain of ELF4 (Q99607 whole entry): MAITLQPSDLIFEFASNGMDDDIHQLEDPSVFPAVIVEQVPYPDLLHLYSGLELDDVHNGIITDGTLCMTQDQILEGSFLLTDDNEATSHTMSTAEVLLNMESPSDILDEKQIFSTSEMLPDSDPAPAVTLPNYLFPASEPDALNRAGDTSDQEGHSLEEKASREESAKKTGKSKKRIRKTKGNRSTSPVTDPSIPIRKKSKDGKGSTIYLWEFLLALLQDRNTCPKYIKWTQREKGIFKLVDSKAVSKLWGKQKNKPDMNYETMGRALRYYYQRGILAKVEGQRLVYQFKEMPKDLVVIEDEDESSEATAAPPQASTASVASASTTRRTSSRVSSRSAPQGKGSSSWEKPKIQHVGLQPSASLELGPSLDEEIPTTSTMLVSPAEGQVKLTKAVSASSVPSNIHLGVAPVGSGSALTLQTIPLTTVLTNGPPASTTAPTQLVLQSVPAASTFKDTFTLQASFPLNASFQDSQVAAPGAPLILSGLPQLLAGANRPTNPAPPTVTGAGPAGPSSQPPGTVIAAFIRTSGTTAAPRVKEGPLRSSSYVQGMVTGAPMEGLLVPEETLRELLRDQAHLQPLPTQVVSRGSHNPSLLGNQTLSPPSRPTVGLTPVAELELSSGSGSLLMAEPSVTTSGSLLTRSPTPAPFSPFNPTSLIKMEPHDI
Chain of ETV1 (P50549 whole entry): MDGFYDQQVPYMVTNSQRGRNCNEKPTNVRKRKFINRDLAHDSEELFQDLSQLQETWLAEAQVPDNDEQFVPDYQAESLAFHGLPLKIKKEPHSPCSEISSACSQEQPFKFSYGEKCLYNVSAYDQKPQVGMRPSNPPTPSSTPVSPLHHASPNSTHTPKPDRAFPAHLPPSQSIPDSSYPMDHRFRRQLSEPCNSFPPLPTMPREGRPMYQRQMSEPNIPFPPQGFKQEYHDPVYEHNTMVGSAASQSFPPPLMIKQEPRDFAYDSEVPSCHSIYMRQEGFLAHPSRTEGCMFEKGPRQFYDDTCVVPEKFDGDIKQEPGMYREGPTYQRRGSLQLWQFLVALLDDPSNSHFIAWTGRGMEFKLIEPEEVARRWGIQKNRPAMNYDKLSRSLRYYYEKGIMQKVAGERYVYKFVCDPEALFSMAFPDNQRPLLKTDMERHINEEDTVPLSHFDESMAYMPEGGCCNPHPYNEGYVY
Chain of ETV5 (P41161 whole entry): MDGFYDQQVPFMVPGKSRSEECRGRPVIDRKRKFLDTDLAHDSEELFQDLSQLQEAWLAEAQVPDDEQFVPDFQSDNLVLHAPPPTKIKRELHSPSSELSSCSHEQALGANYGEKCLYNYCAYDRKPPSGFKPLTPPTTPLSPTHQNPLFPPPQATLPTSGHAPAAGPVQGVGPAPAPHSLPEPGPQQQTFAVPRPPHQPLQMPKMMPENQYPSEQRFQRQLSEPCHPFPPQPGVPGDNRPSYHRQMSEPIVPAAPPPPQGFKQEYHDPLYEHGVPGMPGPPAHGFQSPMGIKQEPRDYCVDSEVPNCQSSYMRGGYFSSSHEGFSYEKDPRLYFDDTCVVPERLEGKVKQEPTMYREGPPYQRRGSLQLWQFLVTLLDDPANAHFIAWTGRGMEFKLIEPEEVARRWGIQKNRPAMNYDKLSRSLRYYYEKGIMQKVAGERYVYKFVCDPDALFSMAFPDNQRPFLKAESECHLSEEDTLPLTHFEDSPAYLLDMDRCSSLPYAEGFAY
Chain of ELF1 (P32519 whole entry): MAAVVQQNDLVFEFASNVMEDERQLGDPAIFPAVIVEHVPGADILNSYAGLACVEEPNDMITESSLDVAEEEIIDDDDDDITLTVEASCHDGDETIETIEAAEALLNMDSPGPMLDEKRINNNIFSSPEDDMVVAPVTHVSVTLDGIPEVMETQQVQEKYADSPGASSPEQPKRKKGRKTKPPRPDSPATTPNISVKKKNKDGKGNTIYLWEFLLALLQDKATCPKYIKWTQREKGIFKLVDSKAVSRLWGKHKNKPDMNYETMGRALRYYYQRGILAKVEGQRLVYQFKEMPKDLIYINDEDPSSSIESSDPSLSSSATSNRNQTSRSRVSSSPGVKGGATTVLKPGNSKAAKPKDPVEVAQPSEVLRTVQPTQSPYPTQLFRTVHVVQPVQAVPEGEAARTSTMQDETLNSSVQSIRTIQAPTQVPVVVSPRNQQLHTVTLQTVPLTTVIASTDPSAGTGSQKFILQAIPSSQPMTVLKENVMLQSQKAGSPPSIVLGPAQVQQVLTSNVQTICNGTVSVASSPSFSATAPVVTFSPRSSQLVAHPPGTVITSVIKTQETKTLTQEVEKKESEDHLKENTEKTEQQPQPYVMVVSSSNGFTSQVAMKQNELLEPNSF

Consider AACCAC, for which the binding signal is 1.18 fold enrichment (6-mer frequency, TF over GST control) in the assay with FLI1; 1.19 fold enrichment (6-mer frequency, TF over GST control) with ELK1; 1.17 fold enrichment (6-mer frequency, TF over GST control) with GABPA; 1.15 fold enrichment (6-mer frequency, TF over GST control) with ERG; 1.25 fold enrichment (6-mer frequency, TF over GST control) in the assay with ELF1; 1.16 fold enrichment (6-mer frequency, TF over GST control) with EHF. The binding signal with SPI1 was 1.12 fold enrichment (6-mer frequency, TF over GST control); in the assay with SPIB, 1.19 fold enrichment (6-mer frequency, TF over GST control); with ELK3, 1.29 fold enrichment (6-mer frequency, TF over GST control); in the assay with FEV it was 1.2 fold enrichment (6-mer frequency, TF over GST control); with ETV5, 1.17 fold enrichment (6-mer frequency, TF over GST control); with SPIC, 1.25 fold enrichment (6-mer frequency, TF over GST control). The binding signal in the assay with ELF4 was 1.26 fold enrichment (6-mer frequency, TF over GST control); in the assay with ELK4, 1.26 fold enrichment (6-mer frequency, TF over GST control); with ETV2, 1.05 fold enrichment (6-mer frequency, TF over GST control); with ELF3 it was 1.21 fold enrichment (6-mer frequency, TF over GST control); with ETV1, 1.17 fold enrichment (6-mer frequency, TF over GST control).

On to GCACAT, for which the binding signal in the assay with FLI1 is 1.16 fold enrichment (6-mer frequency, TF over GST control); in the assay with ELK1, 1.05 fold enrichment (6-mer frequency, TF over GST control); with GABPA it was 1.16 fold enrichment (6-mer frequency, TF over GST control); with ERG it was 1.2 fold enrichment (6-mer frequency, TF over GST control); with ELF1, 1.1 fold enrichment (6-mer frequency, TF over GST control); in the assay with EHF, 1.14 fold enrichment (6-mer frequency, TF over GST control). Besides, the binding signal with SPI1 was 1.14 fold enrichment (6-mer frequency, TF over GST control); in the assay with SPIB it was 1.08 fold enrichment (6-mer frequency, TF over GST control); with ELK3, 1.17 fold enrichment (6-mer frequency, TF over GST control); with FEV it was 1.23 fold enrichment (6-mer frequency, TF over GST control); with ETV5 it was 1.2 fold enrichment (6-mer frequency, TF over GST control); with SPIC, 1.14 fold enrichment (6-mer frequency, TF over GST control). The binding signal with ELF4 was 1.12 fold enrichment (6-mer frequency, TF over GST control); in the assay with ELK4 it was 1.06 fold enrichment (6-mer frequency, TF over GST control); with ETV2, 1.09 fold enrichment (6-mer frequency, TF over GST control); in the assay with ELF3, 1.11 fold enrichment (6-mer frequency, TF over GST control); with ETV1 it was 1.1 fold enrichment (6-mer frequency, TF over GST control).
